According to ChEMBL document CHEMBL3988442, “University of Dundee, Small-Polar-MMV Screening Library” (2021):
For some assays here: Potency and affinity values are given separately.

Columns and labels:
Set-up in all cases: scale not given: direction of the effect not stated beside the values
[1] = molecular target: Protein translocase subunit SecA (Escherichia coli (strain K12)) (UniProt P10408); assay: Assay to Identify E. coli SecA ATPase Inhibitors; assay type: functional; details: 30 µM
[2] = molecular target: T1, Ubiquitin-activating enzyme e1, putative (Leishmania donovani (strain BPK282A1)) (UniProt E9BSI1); assay: Leishmania donovani Ubiquitin Activating Enzyme (LdE1); assay type: functional; details: 30 µM
T1 sequence (whole entry): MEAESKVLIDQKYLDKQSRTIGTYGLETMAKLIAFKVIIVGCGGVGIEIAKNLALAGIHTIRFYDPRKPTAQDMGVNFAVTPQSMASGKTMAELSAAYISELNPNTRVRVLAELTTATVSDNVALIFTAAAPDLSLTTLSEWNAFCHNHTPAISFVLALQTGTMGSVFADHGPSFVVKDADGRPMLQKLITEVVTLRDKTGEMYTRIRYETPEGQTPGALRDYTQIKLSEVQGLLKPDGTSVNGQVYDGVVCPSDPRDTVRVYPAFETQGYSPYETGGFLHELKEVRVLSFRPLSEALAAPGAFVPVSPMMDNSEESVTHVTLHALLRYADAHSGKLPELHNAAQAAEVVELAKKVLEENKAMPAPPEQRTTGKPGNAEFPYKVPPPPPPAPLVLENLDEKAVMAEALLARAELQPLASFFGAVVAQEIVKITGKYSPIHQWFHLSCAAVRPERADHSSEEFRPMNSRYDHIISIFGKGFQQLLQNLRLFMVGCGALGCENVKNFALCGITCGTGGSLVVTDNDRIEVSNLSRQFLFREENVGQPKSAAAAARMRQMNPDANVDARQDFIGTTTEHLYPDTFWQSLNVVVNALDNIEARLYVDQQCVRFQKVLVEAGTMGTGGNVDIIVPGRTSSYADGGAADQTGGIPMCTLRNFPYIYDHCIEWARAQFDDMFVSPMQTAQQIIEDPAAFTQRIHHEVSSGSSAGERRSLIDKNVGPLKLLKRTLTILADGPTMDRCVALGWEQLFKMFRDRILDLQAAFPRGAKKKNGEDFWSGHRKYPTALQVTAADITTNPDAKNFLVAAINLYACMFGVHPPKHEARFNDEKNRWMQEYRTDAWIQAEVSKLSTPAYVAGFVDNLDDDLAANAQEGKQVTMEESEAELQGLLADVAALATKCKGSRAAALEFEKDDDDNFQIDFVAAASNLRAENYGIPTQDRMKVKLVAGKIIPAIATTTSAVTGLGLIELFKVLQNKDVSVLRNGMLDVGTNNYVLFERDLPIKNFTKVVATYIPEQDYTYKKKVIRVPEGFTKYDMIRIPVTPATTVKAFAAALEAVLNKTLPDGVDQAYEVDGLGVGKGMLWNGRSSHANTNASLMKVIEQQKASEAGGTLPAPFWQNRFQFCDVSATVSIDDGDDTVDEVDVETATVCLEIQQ

[3] = molecular target: AMP-activated protein kinase, AMPK (Homo sapiens) (UniProt P54646+O43741+P54619+Q9UGJ0+Q9Y478+Q13131+Q9UGI9); assay: AMP-dependent Kinase enzyme assay. An in vitro enzyme assay that detects ADP turnover that is directly proportional to AMPK activity. This uses naive AMPK that is activated during the assay with MK-8722; assay type: functional; details: 30 µM
[4] = molecular target: Sialic acid-binding Ig-like lectin 9 (Homo sapiens) (UniProt Q9Y336); assay: Hs-Siglec9 ALPHAscreen SOP 20170721; details: 10 µM
Trypanosoma cruzi = assay: Trypanosoma cruzi phosphomannomutase and mannose-1-phosphate guanylyltransferase assay; assay type: functional; details: 10 µM
[5] = molecular target: T2, Arginase-2, mitochondrial (Homo sapiens) (UniProt P78540); assay: in vitro enzyme assay to detect the production of urea directly proportional to the activity of Arginase II; assay type: functional; details: 33.3 µM; note: in the data most compounds retested in dose-response had high values
T2 sequence (whole entry): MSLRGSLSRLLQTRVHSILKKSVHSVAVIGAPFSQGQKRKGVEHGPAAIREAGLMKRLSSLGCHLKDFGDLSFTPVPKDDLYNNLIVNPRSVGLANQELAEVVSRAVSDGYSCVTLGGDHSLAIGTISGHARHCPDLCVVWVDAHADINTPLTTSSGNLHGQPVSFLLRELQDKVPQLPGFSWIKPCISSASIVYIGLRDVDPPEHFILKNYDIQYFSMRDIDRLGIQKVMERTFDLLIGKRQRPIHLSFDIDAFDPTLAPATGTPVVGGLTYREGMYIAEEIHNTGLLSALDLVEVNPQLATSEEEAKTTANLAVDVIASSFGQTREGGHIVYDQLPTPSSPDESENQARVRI

[6] = molecular target: T3, Proteasome subunit beta (Trypanosoma cruzi) (UniProt O96673); assay: Trypanosoma cruzi proteasome chymotrypsin-like activity (TcProtChymo) assay.; note: in the data most compounds retested in dose-response had high values; assay type: functional; details: 9.37 µM
T3 sequence (whole entry): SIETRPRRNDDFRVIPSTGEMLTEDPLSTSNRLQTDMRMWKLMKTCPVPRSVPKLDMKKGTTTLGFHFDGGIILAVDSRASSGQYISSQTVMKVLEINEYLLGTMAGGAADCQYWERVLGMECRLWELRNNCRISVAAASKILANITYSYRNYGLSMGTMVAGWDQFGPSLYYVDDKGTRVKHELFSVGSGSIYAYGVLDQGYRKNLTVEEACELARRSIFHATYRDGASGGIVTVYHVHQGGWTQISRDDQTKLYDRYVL

Homo sapiens = organism: Homo sapiens; assay: To identify inhibition of the IFN signalling (Jak-Stat) pathway via expression of an eGFP reporter gene under the control of an IFN-stimulated response element (ISRE) containing MxA promoter.; assay type: functional; details: 30 µM
[7] = molecular target: T4, Tyrosyl-tRNA synthetase, putative (Trypanosoma cruzi (strain CL Brener)) (UniProt Q4DSP6); assay: Trypanosoma cruzi tyrosyl tRNA synthetase (TcYRS) _High Tyrosine SOP; assay type: functional; details: 30 µM; note: in the data most compounds retested in dose-response had high values
T4 sequence (whole entry): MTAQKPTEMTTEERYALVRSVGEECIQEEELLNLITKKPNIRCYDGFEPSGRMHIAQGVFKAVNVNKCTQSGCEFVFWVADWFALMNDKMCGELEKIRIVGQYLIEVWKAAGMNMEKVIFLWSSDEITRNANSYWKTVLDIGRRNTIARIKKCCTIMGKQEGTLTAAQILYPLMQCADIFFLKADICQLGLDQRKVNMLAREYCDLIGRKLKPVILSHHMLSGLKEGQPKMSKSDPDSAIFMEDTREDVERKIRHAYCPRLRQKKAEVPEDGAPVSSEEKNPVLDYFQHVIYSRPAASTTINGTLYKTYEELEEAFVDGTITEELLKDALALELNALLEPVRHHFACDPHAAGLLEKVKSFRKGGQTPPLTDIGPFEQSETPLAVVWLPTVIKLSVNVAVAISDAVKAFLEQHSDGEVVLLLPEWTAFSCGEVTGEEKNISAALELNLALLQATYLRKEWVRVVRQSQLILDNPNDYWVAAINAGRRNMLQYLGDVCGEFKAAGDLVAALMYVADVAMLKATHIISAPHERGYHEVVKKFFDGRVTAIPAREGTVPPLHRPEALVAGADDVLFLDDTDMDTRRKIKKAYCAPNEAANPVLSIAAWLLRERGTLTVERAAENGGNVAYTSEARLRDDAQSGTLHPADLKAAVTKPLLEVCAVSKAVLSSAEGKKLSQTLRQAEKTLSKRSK

[8] = molecular target: T4, Tyrosyl-tRNA synthetase, putative (Trypanosoma cruzi (strain CL Brener)); assay: Trypanosoma cruzi tyrosyl tRNA synthetase (TcYRS) SOP; assay type: functional; details: 30 µM
[9] = molecular target: Chromo domain-containing protein 1 (Saccharomyces cerevisiae (strain ATCC 204508 / S288c) (Baker's yeast)) (UniProt P32657); assay: ScCHD-1 Enzyme Inhibition Assay; assay type: functional; details: 30 µM; note: in the data most compounds retested in dose-response had high values
Chromo domain-containing protein 1 (Saccharomyces cerevisiae (strain ATCC 204508 / S288c) (Baker's yeast)), sequence (P32657 whole entry, the tested form may be a part): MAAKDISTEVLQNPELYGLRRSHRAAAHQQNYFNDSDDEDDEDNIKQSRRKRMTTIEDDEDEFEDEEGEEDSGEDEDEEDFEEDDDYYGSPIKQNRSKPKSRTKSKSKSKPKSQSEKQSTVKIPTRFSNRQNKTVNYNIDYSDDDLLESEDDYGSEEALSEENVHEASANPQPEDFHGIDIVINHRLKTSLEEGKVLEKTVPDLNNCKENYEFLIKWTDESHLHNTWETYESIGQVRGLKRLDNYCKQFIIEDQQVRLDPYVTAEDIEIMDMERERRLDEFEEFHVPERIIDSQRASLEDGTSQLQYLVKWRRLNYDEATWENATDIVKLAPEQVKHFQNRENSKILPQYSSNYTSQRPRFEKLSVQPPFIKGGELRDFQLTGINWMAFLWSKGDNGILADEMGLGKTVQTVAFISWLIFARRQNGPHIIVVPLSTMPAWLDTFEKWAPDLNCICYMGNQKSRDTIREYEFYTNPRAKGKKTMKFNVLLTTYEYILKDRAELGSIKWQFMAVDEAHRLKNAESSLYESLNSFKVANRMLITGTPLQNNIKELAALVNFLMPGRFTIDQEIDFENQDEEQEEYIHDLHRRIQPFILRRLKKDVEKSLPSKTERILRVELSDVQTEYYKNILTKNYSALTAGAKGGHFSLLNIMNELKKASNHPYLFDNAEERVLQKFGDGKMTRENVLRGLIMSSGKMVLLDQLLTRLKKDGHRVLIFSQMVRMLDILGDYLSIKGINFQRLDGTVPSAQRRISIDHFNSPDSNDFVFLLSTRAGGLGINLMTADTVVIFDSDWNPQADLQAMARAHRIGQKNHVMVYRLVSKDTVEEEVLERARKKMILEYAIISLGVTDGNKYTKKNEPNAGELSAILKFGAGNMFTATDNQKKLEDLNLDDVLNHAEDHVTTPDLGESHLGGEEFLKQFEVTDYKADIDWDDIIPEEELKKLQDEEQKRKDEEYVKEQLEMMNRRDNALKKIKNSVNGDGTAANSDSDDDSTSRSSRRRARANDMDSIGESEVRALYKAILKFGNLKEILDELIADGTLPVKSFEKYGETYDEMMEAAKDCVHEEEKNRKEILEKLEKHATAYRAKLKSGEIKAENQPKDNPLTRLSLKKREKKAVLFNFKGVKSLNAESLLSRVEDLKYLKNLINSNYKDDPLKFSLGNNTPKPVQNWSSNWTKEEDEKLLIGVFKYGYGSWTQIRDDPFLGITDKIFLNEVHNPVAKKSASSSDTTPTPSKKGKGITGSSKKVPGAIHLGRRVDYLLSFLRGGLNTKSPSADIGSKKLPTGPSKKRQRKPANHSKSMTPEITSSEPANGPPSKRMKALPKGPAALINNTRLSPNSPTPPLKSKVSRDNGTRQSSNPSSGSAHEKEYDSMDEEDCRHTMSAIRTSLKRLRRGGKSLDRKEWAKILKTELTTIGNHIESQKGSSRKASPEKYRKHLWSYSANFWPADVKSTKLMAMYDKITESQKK

Sialic acid-binding Ig-like lectin 9 (Homo sapiens), sequence (Q9Y336 whole entry): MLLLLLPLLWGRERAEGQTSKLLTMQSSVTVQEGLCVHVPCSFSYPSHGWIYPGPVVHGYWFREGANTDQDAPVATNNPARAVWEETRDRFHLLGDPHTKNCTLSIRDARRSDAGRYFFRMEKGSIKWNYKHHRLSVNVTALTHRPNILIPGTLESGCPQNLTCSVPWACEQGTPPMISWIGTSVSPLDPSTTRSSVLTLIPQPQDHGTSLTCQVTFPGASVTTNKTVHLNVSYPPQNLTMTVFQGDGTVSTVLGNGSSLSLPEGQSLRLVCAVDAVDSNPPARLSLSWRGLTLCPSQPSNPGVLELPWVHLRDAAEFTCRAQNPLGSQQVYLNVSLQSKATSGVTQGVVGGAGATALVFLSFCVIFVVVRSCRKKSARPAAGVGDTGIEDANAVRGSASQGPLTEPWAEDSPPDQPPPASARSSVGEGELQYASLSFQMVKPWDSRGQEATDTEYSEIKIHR
Protein translocase subunit SecA (Escherichia coli (strain K12)), sequence (P10408 whole entry): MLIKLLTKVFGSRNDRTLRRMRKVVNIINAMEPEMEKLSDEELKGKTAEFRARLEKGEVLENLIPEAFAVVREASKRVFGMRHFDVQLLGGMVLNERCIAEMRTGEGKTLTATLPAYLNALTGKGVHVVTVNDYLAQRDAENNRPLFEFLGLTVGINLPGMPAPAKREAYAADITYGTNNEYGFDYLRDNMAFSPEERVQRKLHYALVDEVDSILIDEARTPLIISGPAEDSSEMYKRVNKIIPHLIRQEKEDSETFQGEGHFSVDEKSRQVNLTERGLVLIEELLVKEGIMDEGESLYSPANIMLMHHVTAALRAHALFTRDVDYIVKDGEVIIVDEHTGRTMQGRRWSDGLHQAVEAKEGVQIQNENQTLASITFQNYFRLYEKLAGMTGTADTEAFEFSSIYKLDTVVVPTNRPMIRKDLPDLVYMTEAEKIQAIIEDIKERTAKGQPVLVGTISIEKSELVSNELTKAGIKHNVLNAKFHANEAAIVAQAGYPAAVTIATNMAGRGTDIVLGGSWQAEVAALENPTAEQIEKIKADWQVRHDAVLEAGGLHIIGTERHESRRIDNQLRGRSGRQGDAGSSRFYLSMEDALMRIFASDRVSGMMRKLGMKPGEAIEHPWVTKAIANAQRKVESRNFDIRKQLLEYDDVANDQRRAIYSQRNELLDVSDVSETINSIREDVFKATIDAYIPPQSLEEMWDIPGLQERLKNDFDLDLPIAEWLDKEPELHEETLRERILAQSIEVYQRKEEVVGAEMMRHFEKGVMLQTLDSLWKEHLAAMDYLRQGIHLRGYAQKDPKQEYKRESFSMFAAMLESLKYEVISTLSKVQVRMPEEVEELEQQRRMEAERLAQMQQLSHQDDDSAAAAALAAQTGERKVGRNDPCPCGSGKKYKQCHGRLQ

Structure (SMILES) | Percent Effect [1] [%] | Percent Effect [2] [%] | Percent Effect [3] [%] | Percent Effect [4] [%] | Percent Effect (Trypanosoma cruzi) [%] | Percent Effect [5] [%] | Percent Effect [6] [%] | Percent Effect (Homo sapiens) [%] | Percent Effect [7] [%] | Percent Effect [8] [%] | Percent Effect [9] [%]
O=C(O)C1(Cc2cccc(-c3ccc(F)c(F)c3)c2)CCOCC1 | -3.39 | 1.35 | 13.4 | 4.42 | -1.78 | 1.16 | 5.93 | 28.6 | -15.1 | -11.7 | -15
COCc1cccc(NC(C)C(=O)N(C)Cc2ccccc2)c1 (stereo unspecified) | -8.46 | 10.8 | -16.3 | 48 | 7.92 | 33.5 | -1.46 | -2.64 | 6.45 | 13.6 | -14.3
CCS(=O)(=O)N1C[C@H]2C[C@H](C(=O)N(C)C)[C@@H](C1)O2 | -1.35 | 8 | 9.37 | 0.653 | -5.51 | 3.03 | 5.55 | 5.25 | 4.25 | 6.41 | -3.75
Cc1cnn(CC2CCCN2C(=O)c2ccc3[nH]nnc3c2)c1 (stereo unspecified) | -1.48 | 8.86 | -1.94 | -8.54 | 2.97 | -2.8 | 17.5 | 2.88 | 1.04 | 10.1 | -4.85
CS(=O)(=O)NCCCN1CCCCC1c1cc2ccccc2[nH]1 (stereo unspecified) | -6.23 | 15.2 | -13 | 11.7 | 8.03 | -7.22 | 5.65 | -8.5 | 1.48 | 16.5 | -7.23
CC(C)NC(=O)N1CCC(n2ccc(C(F)(F)F)n2)CC1 | -6.7 | 5.48 | -3.52 | -4.66 | -2.74 | -0.909 | 5.32 | -13.8 | 0 | 7.5 | -2.82
Cc1c(C2CCCN(C(=O)Cc3ccccn3)C2)n2c(nc1=O)CCC2 (stereo unspecified) | -4 | 12.2 | 4.92 | -3.29 | -5.53 | 0.696 | 15.3 | 14.5 | 6.45 | 6.49 | -11.6
CCS(=O)(=O)N1CCc2c(CN(C)Cc3ccco3)cncc2C1 | -1.78 | -2.67 | 2.28 | 4.22 | -3.86 | -1.61 | 11.3 | -0.516 | -2.08 | 5 | -3.58
CCn1cc(N2Cc3nc(N)ncc3C2=O)cn1 | -6.38 | 12 | -9.46 | -1.51 | 7.47 | -20.6 | 13.9 | 2.34 | 7.41 | 17.9 | -15.1
CCn1cc(NC(=O)C2CCN(Cc3ccccc3C#N)CC2)cn1 | -3.86 | 8.86 | 6.54 | 0.163 | -3.79 | 1.5 | 7.03 | 11.2 | 9.38 | 20.2 | -6.33
Cc1nnc(CN2CCN(CC(O)c3cccc(F)c3)CC2)n1C (stereo unspecified) | -3.94 | 15.6 | -3.28 | 3.58 | 2.64 | 0.632 | 8.33 | 14 | 3.81 | 11.8 | -20.7
Cn1ccnc1CN1CCC2(COCCN(Cc3ccsc3)C2)C1 (stereo unspecified) | -3.36 | 13 | -5.28 | 12.1 | 6 | -11 | 12.2 | -9.92 | 9.68 | 21 | -6.67
Cc1nccn1CC1CCCN1S(=O)(=O)Cc1ccon1 (stereo unspecified) | -1.65 | 20.2 | -1.52 | -6.85 | 3.68 | -6.84 | 14 | 7.78 | 5.42 | 3.8 | -7.21
CCC(=O)N1CCc2[nH]cnc2C12CCN(C(=O)CCS(C)(=O)=O)CC2 | 1.36 | 6.94 | -9.27 | 3.42 | 4.37 | 23.4 | 19.1 | 22.1 | 5.26 | 7.69 | -2.55
CCn1c(CN2CCCN(C(=O)OC)CC2)nc2c(F)cccc21 | -2.85 | 15.8 | -5.17 | 7.02 | -3.95 | 8.81 | 9.69 | -5.04 | 6.37 | 12.2 | -4.43
CC(C)NC(=O)N1CCc2ncc(CN3CCOCC3)n2CC1 | 1.23 | 0 | 6.6 | 1.59 | -4.2 | 0.319 | 14 | 4.62 | 3.24 | 7.69 | 1.69
